HepG2 viability = kills HepG2 cells in TGF-b inhibitor counter-screen; Potency, µM (top dose mostly 46.1 µM), without a hit: at the top dose activity change, negative = cytotoxicity, hits mostly cytotoxic; HepG2 CAGA-GFP viability, ATP luminescence, 18 h; 410,000 tested, 0.76% active; AID 588856
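HepG2 CAGA-GFP cells (1000/well, DMEM with 1% FBS) received compound, then TGF-beta at 500 pg/mL final, and were incubated 18 hours at 37 degrees C. Viability was read by CellTiter-Glo luminescence. Media-only wells were set as complete cell-killing and DMSO as no toxicity.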
TGFb SMAD3 inh = TGF-b pathway inhibition. HepG2 CAGA-GFP TGF-b/SMAD3 reporter, GFP fluorescence, 18 h; TGF-beta stimulated, 500 pg/mL final. Potency, µM (doses to about 46.1 µM), without a hit: at the highest dose activity, negative = inhibition, hits mostly inhibitors. 410,000 tested, 1.2% active. AID 588855; further: on the % scale 0 is the no-effect control and ±100 the full control effect; nearly all actives have a fitted effect of over 65% in size
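HEPG2 CAGA-GFP, 1000 cells/well; 2 h settle, 37 C; cpd via pin tool; TGF-b 500 pg/mL final; 18 h, 37 C; GFP imaging ex488/em500-530; %Activity normalised to -TGF-b and +DMSO controls; CRC fit, curve class.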
HT1080NT lethal = kills 2HG-producing HT-1080-NT fibrosarcoma cells; HT-1080-NT fibrosarcoma viability, CellTiter-Glo ATP luminescence, 48 h; Potency, µM (series often up to 46.1 µM), without a hit: at the highest dose activity, negative = less viability, usual class: cytotoxic; 360,000 tested, 1.6% active;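 further: NT is the 2HG producing partner of a matched IDH1 knockdown line; 0% = DMSO-treated cells and -100% = media-only wells without cells; nearly all actives have a fitted effect of over 55% in size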
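HT-1080-NT; 750 cells/well; 5% FBS RPMI; 48 h compound, 37 degrees C; CellTiter-Glo luminescence; curve fitting and curve-class assignment.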
ATXN2 expr inh = inhibitors of ATXN2 expression. HEK-293 ATXN2-luciferase reporter, luminescence, 24 h. Potency, µM (series often up to 57 µM), for the others: at the top dose activity change, negative = inhibition, actives largely listed as inhibitors. 360,000 tested, 0.72% active. AID 1745845; further: on the % scale 0 is the no-effect control and ±100 the full control effect; nearly all actives have a fitted effect of over 55% in size
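qHTS (up to 57 uM final) was run with 24 h compound exposure of reporter cells at 37 °C. Each well was multiplexed: SteadyGlo luminescence measured ATXN2-luciferase expression after a fluorogenic Gly-Phe-AFC viability readout (25 uM final).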
HT1080 IDH1KD tx = toxicity to HT-1080 IDH1 knockdown cells (counter line); HT-1080 IDH1 knockdown viability, ATP luminescence, 48 h; 360,000 tested, 2% active; Potency, µM (titrated, usually from 46.1 µM), for the others: at the top dose activity, negative = toxicity, usual class: cytotoxic; AID 686971;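 further: 0% = DMSO wells and -100% = cell-free medium wells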
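IDH1KD HT-1080 cells, 750/well, RPMI + 5% FBS; compound pinned after 2 h settling; 48 h, 37 °C; CellTiter-Glo luminescence; % activity normalised to DMSO and no-cell wells; curves fitted, classed by r2 and efficacy.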
S2 tox = reduces viability in counter-screen for ATXN expression inhibitors. S2 cells (HEK-293 line with an ATXN2-luciferase reporter) viability, CellTiter-Fluor protease fluorescence, 24 h. AID 651635. 400,000 tested, 0.49% active. Potency, µM (highest dose often 56.7 µM), hits mostly cytotoxic; further: nearly all actives have a fitted effect of over 40% in size
An asterisk follows results filed as active; ! = repeats disagree; [ ] = another dose, or the depositor's remark. A selection: hits, their analogues and other compounds. The true share with any hit is near 3.8%. The call rests on the fitted dose curve; in most records, active means well fitted curve in the direction sought with a large enough effect; inconclusive means small, poorly fitted or top-dose-only effect, or another doubt; inactive means no such curve, though single readings can be large; an effect the other way counts as inactive or inconclusive. Potency means the concentration at half of the fitted maximal effect.

`CCOC(=O)C1=C(C)NC2=C(C(=O)OC2)C1c1ccccc1` (stereo unspecified) gave HepG2 viability -16.6%, TGFb SMAD3 inh -24.7%, HT1080NT lethal inconclusive, ATXN2 expr inh -5.2%, HT1080 IDH1KD tx 20.6µM* and S2 tox inactive.
Screening COc1ccc(-c2nc3sc(CCNC(=O)c4cc(Cl)ccc4OC)c(C)n3n2)cc1 returned HepG2 viability -18.5%, TGFb SMAD3 inh -16.8%, ATXN2 expr inh inconclusive and S2 tox 25.1µM*.
O=C(Nc1ccc(F)cc1F)N1CCCN(c2ccc(C(F)(F)F)cn2)CC1 was read as HepG2 viability -28.5%, TGFb SMAD3 inh -10.4%, HT1080NT lethal inconclusive, ATXN2 expr inh -30.8%, HT1080 IDH1KD tx 13µM* and S2 tox inactive.
`Oc1ccc(Cl)cc1/C=C/c1ccc2cccc(O)c2n1` gave HepG2 viability -65.5%, TGFb SMAD3 inh inconclusive, HT1080NT lethal inconclusive, ATXN2 expr inh -19.9%, HT1080 IDH1KD tx 20.6µM* and S2 tox inconclusive.
`CN(C)[C@@H]1C(=O)C(C(N)=O)=C(O)[C@@]2(O)C(=O)C3=C(O)c4c(O)cccc4C[C@H]3C[C@@H]12` gave ATXN2 expr inh -10.7% and S2 tox inactive.
`Cc1ccc(NC(=O)c2cc(S(=O)(=O)N3CCc4ccccc43)ccc2F)cc1Cl` gave HepG2 viability 1.4% and TGFb SMAD3 inh 12.9%.
`Fc1ccc(Nc2c3c(nc4ccccc24)CCC3)cc1` gave HepG2 viability -33.2%, TGFb SMAD3 inh inconclusive, HT1080NT lethal 16.4µM*, ATXN2 expr inh -23.3%[11.3 µM], HT1080 IDH1KD tx inconclusive and S2 tox inconclusive.
For CCC(=O)Nc1ccc2nc(SCc3ccccc3)sc2c1 the results were HepG2 viability -17.8%.
Screening O=[N+]([O-])c1cc(S(=O)(=O)C(F)(F)F)ccc1Sc1nc2ccccc2s1 returned HepG2 viability 17.8µM*, TGFb SMAD3 inh inconclusive, HT1080NT lethal 23.1µM*, ATXN2 expr inh inconclusive, HT1080 IDH1KD tx inconclusive and S2 tox inconclusive.
CN(C)CCCNc1ncnc2c1cnn2-c1ccccc1 was read as HepG2 viability -14.9%, TGFb SMAD3 inh -14.1%, HT1080NT lethal 10.9%, ATXN2 expr inh 5.2%, HT1080 IDH1KD tx -12.1% and S2 tox inactive.
O=c1n(Cc2ccc(F)cc2)c2ccccc2c2nc(-c3ccccc3)nn12 was read as HepG2 viability -14.3% and TGFb SMAD3 inh -9.5%.
CC(C)(C)n1ncc2c(=O)n(CC(=O)NCc3ccc(F)cc3)cnc21 was read as HepG2 viability 0.6%, TGFb SMAD3 inh 20.0%, HT1080NT lethal inconclusive, ATXN2 expr inh -28.1%, HT1080 IDH1KD tx 13µM* and S2 tox inactive.
`COc1cc(N2C(=O)C=CC2=O)c(OC)cc1Cl` gave HepG2 viability -91.2%, TGFb SMAD3 inh 11.2µM*, HT1080NT lethal 18.4µM*, ATXN2 expr inh inconclusive, HT1080 IDH1KD tx inconclusive and S2 tox 20µM*.
For C=CCC[C@H](Cc1ccc(F)cc1)C(=O)OC[C@H](Cc1c[nH]c2ccccc12)NC(=O)[C@H](CC=C)CC(=O)NCCO the results were HepG2 viability -21.0%, TGFb SMAD3 inh inconclusive, HT1080NT lethal -15.3%, ATXN2 expr inh inconclusive, HT1080 IDH1KD tx -7.0% and S2 tox inconclusive.
`CC(C)(C)n1ncc2c(=O)n(Cc3ccc(OC(F)(F)F)cc3)cnc21` gave HepG2 viability -42.6% and TGFb SMAD3 inh -21.1%.
Screening CCOC(=O)c1ccccc1NC(=O)CSc1nc2cn(CC)nc2c(=O)n1Cc1ccc(Cl)cc1 returned HepG2 viability -37.2%, TGFb SMAD3 inh 0.0%, ATXN2 expr inh -0.1% and S2 tox inactive.
Cc1ncc([N+](=O)[O-])n1C was read as ATXN2 expr inh 1.4% and S2 tox inactive.
COc1ccc(C(=O)Nc2nc(-c3nnn(-c4ccc(F)cc4F)c3C)ns2)cc1 was read as HepG2 viability -36.2%, TGFb SMAD3 inh inconclusive, ATXN2 expr inh 11.2µM* and S2 tox inconclusive.
CC(C)n1cc(CN2CCC(C(=O)Nc3cccc(-c4cscn4)c3)CC2)cn1 was read as HepG2 viability -4.0%, TGFb SMAD3 inh 8.4%, HT1080NT lethal -1.7%, ATXN2 expr inh 8.6%, HT1080 IDH1KD tx -17.7% and S2 tox inactive.
`COc1ccccc1CNCC(O)(c1ccc(Cl)cc1)c1ccc(Cl)cc1` gave HepG2 viability -102.8%, TGFb SMAD3 inh inconclusive, HT1080NT lethal 12.6µM*, ATXN2 expr inh inconclusive, HT1080 IDH1KD tx 11.2µM* and S2 tox inactive.
`O=C(COC(=O)/C=C/c1ccc(C(F)(F)F)cc1)Nc1ccc2[nH]c(=O)[nH]c2c1` gave HepG2 viability 3.55µM*, TGFb SMAD3 inh -4.2%, HT1080NT lethal -12.8%, ATXN2 expr inh 2.8%, HT1080 IDH1KD tx -1.8% and S2 tox inactive.
For CCCC1OC2C[C@@H]3[C@H]4CCC5=CC(=O)C=C[C@]5(C)[C@H]4C(O)C[C@]3(C)[C@]2(C(=O)CO)O1 (stereo partly specified) the results were HepG2 viability -27.9%, TGFb SMAD3 inh -3.8% and ATXN2 expr inh 0.4%.
C/C(=N\NC(=O)c1ccc(Br)cc1)C1C(=O)c2ccccc2C1=O was read as HepG2 viability -79.4%, TGFb SMAD3 inh inconclusive, HT1080NT lethal 2.24µM*, ATXN2 expr inh -30.7% and HT1080 IDH1KD tx 1µM*.
`O=C1CC(Sc2nnnn2C2CCCCC2)C(=O)N1c1ccccc1` (stereo unspecified) gave HepG2 viability -81.8%, TGFb SMAD3 inh inconclusive, HT1080NT lethal inconclusive, ATXN2 expr inh 0.0%, HT1080 IDH1KD tx 5.01µM* and S2 tox inconclusive.
Screening O=C(Nc1ccc(F)cc1)c1ccc2c(c1)NC(=O)c1ccccc1S2 returned HepG2 viability -22.7%, TGFb SMAD3 inh -1.0%, ATXN2 expr inh -20.9% and S2 tox inconclusive.
For Cc1ccc2occ(CC(=O)Nc3ccc(Cl)c(C(F)(F)F)c3)c2c1 the results were HepG2 viability 12.6µM*, TGFb SMAD3 inh inconclusive, ATXN2 expr inh 25.1µM* and S2 tox inconclusive.
O=C(CC1Sc2ccc(C(F)(F)F)cc2NC1=O)Nc1ccc(Cl)c(C(F)(F)F)c1 (stereo unspecified) was read as HepG2 viability -96.7%, TGFb SMAD3 inh 14.1µM*, ATXN2 expr inh inconclusive and S2 tox inactive.

High-throughput results (PubChem BioAssay)
